Experimental findings from PubChem BioAssay are described below.

For assay [1], the target named is Albumin (Bos taurus) (UniProt P02769). The assay is described as follows: compounds binding labelled BSA control protein – biochemical, small-molecule microarray, Alexa647 label, 635/667 nm fluorescence, artefact control for SMM control protein annotation, profiling panel (AID 1118).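 Further: score merges 667 nm emission intensity and signal-to-noise per printed compound spot.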 As to conditions: BSA-A647 binding, fluorescence 635 nm, higher = more signal.
Chain of Albumin (Bos taurus) (P02769 whole entry, looked up): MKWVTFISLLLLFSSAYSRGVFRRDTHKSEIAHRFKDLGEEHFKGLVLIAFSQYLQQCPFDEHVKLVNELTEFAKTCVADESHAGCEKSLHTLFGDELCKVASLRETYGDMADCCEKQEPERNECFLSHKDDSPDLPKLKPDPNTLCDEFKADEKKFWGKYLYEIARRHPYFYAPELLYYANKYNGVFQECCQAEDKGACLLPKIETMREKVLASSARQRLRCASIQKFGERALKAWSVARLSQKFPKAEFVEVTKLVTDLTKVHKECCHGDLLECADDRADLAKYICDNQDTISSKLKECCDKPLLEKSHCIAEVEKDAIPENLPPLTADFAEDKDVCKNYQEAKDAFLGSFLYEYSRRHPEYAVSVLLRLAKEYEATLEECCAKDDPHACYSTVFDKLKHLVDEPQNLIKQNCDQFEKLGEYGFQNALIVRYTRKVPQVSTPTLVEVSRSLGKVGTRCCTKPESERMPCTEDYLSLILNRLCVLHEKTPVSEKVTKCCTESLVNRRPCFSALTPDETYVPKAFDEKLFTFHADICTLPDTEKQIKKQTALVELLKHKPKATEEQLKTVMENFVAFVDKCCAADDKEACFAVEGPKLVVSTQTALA
Assay [2] can be described thus: probe aXIP binding to arrayed compounds – biochemical, NeuroSMM set, 635/667 nm fluorescence, primary screen (AID 1119).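 Further: probe is the protein aXip251-270 applied at 1 µg/mL to compound-printed slides; binding of probe to printed compounds measured as 667 nm fluorescence plus signal to noise.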 As to conditions: small-molecule microarray, higher = more signal, called active from +8 up or from −8 down.
Assay [3] can be described thus: probe aNOTCH3 binding on compound microarray – biochemical, small-molecule microarray, 635/667 nm fluorescence, primary screen (AID 1120).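 Further: probe is a biotin-tagged antibody raised against NOTCH3 rather than NOTCH3 protein; score merges spot fluorescence near 667 nm with spot signal to noise.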 As to conditions: higher = more signal.
Assay [4] is described as follows: probe aNOTCH2 binding on compound microarray – biochemical, small-molecule microarray, 635/667 nm fluorescence, primary screen (AID 1121).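 Further: score merges feature fluorescence read at 667 nm with its signal to noise.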 As to conditions: higher = more signal.
Assay [5] concerns the target Carbonic anhydrase 2 (Homo sapiens) (UniProt P00918). Nature of the assay: compounds binding carbonic anhydrase 2 – biochemical, small-molecule microarray, Alexa647-labelled CAII, profiling panel (AID 1122). Conditions: CAII-A647 binding fluorescence, higher = more signal.
Assay [6] can be described thus: COS7 lysate on small-molecule microarray, probe aHis, 635 nm (AID 1123).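 Further: z-score combines 667nm fluorescence intensity with signal-to-noise per printed compound spot.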 As to conditions: COS7 cell lysate, fluorescence, higher = more signal.
Assay [7] can be described thus: probe aLAP1 signal on lysate-treated microarray – cell lysate, small-molecule microarray, COS7 lysate, primary screen (AID 1124).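 Further: lysate comes from COS7 cells expressing LAP1 and is applied at 0.3 µg/mL; score merges spot fluorescence near 667 nm with signal-to-noise over triplicate slides.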 Conditions: probe aLAP1, fluorescence, higher = more signal.
The test system of assay [8] is Sam68 (KHDRBS1). The assay is described as follows: compounds binding KHDRBS1 protein – biochemical, small-molecule microarray, 635 nm fluorescence, primary screen (AID 1125).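 Further: score merges 667 nm channel intensity with signal to noise over triplicate slides.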 As to conditions: higher = more signal.
Assay [9] relates to Chordin-like protein 2 (CHRDL2). The assay is described as follows: compounds binding chordin-like 2 – biochemical, small-molecule microarray, 635 nm fluorescence, primary screen (AID 1126).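 Further: printed compound slides probed with Chrdl2 protein at 4 µg/mL for 1 h at 4 C; score merges 667 nm emission intensity with signal to noise over three replicate slides.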 Conditions: fluorescence 635 nm, higher = more signal.
Assay [10] deals with Concanavalin-A (Canavalia ensiformis) (UniProt P02866). Nature of the assay: compounds binding concanavalin A lectin – biochemical, small-molecule microarray, Alexa647 label, 635 nm, artefact control for SMM control protein annotation, primary screen (AID 1127).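 Further: z combines 667 nm emission intensity with signal-to-noise across three replicate slides.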 As to conditions: ConA-A647 binding fluorescence, higher = more signal.
Chain of Concanavalin-A (Canavalia ensiformis) (P02866 whole entry, looked up): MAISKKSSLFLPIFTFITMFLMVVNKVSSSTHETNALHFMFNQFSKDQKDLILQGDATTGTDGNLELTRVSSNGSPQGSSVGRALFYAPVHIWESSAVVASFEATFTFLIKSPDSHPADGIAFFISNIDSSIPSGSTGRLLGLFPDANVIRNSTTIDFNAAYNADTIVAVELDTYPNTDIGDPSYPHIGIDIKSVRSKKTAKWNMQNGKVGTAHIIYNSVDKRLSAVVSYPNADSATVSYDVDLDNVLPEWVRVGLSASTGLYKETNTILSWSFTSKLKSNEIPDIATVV
Assay [11] in a line: compounds binding Alexa647 anti-His antibody – biochemical, small-molecule microarray, 635 nm fluorescence, artefact control for SMM control protein annotation, primary screen (AID 1128).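 Further: score merges feature fluorescence with signal-to-noise for each printed compound spot.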 As to conditions: higher = more signal.
Assay [12] deals with Human papillomavirus type 1a E7 protein (residues 1-88). Nature of the assay: HPV1a E7 small-molecule binders, primary screen, biochemical, small-molecule microarray, residues 1-88, 635 nm (AID 1129). As to conditions: small-molecule microarray binding, fluorescence 635 nm; higher = more signal.
Assay [13] addresses Focal adhesion kinase 1 (Homo sapiens) (UniProt Q05397). Nature of the assay: PTK2 protein binding on printed compound slides – biochemical, small-molecule microarray, 635/667 nm fluorescence, BSA, DTT, primary screen (AID 1130).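 Further: composite of spot emission at 667 nm and signal to noise over triplicate slides.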 Conditions: 635 nm fluorescence, higher = more signal.
Assay [14] concerns Fibrinogen (Alexa647-labelled). Nature of the assay: Alexa647-fibrinogen binding to printed small molecules – biochemical, small-molecule microarray, 635/667 nm fluorescence, artefact control for SMM control-protein annotation, profiling panel (AID 1131).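 Further: z-score merges 667 nm fluorescence with per-spot signal-to-noise over triplicate slides.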 As to conditions: fibrinogen-A647 binding fluorescence, higher = more signal.
The target in assay [15] is Follistatin (Homo sapiens) (UniProt P19883). Nature of the assay: FST protein binding to printed compounds – biochemical, small-molecule microarray, 635/667 nm fluorescence, primary screen (AID 1132). Conditions: 635 nm fluorescence, higher = more signal.
Chain of Follistatin (Homo sapiens) (P19883 whole entry, looked up): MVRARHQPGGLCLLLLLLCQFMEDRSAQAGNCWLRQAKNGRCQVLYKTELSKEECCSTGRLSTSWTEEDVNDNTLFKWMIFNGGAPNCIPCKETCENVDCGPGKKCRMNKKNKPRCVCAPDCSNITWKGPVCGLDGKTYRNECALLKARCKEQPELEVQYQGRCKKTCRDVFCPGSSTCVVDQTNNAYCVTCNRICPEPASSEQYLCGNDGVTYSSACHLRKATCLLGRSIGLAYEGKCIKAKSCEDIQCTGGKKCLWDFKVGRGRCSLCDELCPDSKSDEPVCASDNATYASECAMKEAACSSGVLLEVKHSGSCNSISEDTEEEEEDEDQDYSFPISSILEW
Assay [16] has as its target Fibroblast growth factor 2 (Homo sapiens) (UniProt P09038). Nature of the assay: basic fibroblast growth factor binding to printed compounds – biochemical, small-molecule microarray, 635/667 nm fluorescence, primary screen (AID 1133). Conditions: FGF2, fluorescence 635/667, higher = more signal.
A short description of assay [17]: JC-1 mitochondrial potential readout, lung cancer cells – cell-based, A549, JC-1 fluorescence, basal, 24 h, 100 nL, profiling panel (AID 1138).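 Further: A549 lung adenocarcinoma cells under basal conditions with no added stimulus; test concentration not given here.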 Conditions: higher = more signal.
Assay [18] deals with Lefty1. Nature of the assay: Lefty1 protein binding to printed compounds – biochemical, small-molecule microarray, 635/667 nm fluorescence, primary screen (AID 1139). Conditions: fluorescence 635/667, higher = more signal.
Assay [19] has as its system wheat germ agglutinin (Triticum aestivum), Alexa647-labelled. Nature of the assay: Alexa647-WGA lectin binding to printed small molecules – biochemical, small-molecule microarray, 635/667 nm fluorescence, artefact control for SMM control-protein annotation, profiling panel (AID 1140).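 Further: score merges 667 nm feature emission with signal to noise over triplicate slides.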 Conditions: WGA-A647 binding, 635 nm fluorescence, higher = more signal.
In assay [20] the target is Luciferin 4-monooxygenase (Photinus pyralis) (UniProt P08659). The assay is described as follows: inhibition of purified Photinus pyralis luciferase – biochemical, luminescence, purified enzyme, 2006 set, primary screen (AID 1141).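 Further: cell-free assay with purified firefly luciferase at 100 ng per well in PBS; test concentration not given here.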 Conditions: purified firefly luciferase, SteadyGlo luminescence, 30 min; higher = more signal, called active from +8 up or from −8 down.
Chain of Luciferin 4-monooxygenase (Photinus pyralis) (P08659 whole entry, looked up): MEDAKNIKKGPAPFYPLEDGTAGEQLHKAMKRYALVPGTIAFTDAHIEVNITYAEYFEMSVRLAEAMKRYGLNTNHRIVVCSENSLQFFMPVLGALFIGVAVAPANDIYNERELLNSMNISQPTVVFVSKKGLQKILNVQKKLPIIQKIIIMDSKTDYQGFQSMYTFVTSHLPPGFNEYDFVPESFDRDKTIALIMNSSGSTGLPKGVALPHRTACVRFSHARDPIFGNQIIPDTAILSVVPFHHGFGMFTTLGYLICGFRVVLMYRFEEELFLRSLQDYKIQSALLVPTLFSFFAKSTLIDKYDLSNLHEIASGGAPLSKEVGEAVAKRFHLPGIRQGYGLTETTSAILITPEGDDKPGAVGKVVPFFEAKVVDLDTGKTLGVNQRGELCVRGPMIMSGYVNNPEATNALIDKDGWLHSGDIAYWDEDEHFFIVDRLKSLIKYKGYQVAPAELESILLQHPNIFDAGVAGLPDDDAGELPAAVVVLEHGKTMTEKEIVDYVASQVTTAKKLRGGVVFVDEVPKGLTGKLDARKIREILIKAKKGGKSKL

Active and inactive are the calls of the source.

Chain of Fibroblast growth factor 2 (Homo sapiens) (P09038 whole entry, looked up): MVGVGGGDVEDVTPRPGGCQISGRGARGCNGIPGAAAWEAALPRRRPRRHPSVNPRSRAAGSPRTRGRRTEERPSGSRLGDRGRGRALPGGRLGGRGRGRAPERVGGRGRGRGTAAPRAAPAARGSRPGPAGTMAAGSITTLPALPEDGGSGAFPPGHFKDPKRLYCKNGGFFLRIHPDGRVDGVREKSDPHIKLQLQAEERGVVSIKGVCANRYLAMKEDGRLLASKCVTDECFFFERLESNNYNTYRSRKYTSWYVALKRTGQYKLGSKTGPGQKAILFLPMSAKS
Chain of Focal adhesion kinase 1 (Homo sapiens) (Q05397 whole entry, looked up): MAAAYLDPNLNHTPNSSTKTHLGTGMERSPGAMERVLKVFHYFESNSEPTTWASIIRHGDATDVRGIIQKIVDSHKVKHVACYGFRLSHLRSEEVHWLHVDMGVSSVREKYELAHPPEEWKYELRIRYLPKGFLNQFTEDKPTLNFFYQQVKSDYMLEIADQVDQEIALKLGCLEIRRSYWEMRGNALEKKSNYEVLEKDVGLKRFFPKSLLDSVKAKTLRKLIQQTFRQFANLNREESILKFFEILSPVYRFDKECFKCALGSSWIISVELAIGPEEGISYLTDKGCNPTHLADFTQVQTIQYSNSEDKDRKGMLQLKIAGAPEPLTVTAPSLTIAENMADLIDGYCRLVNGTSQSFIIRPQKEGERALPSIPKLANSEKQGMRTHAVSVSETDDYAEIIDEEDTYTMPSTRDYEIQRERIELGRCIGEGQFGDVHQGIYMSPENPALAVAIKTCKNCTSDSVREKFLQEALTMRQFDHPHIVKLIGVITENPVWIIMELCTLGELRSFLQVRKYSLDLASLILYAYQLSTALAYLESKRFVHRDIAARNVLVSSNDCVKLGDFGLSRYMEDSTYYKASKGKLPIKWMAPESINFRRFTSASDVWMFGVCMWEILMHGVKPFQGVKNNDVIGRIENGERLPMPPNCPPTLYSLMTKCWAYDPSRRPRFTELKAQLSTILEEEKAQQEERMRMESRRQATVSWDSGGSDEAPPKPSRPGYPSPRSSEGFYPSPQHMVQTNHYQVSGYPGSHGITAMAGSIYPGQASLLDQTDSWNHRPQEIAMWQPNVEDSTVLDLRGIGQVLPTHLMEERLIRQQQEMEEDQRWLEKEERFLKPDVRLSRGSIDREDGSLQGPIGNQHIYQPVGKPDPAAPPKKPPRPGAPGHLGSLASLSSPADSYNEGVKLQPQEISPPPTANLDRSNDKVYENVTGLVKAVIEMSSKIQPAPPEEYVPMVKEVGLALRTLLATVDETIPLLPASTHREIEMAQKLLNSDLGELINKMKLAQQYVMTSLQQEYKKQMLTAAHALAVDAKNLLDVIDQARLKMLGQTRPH

As to `O=C(c1ccccc1)N1Cc2ccccc2C[C@@]2(N=C(c3ccc(OCCCO)cc3)O[C@H]2c2ccccc2)C1=O`, the composite z-score was -0.106 in [1]; 0.0193 in assay [3]; -0.0876 in assay [4]; 0.588 in [5]; 2.43 in assay [6]; 0.548 in assay [7]. In addition, the composite z-score was 1.3 in [8]; 0.639 in [9]; 1.05 in assay [10]; 1.89 in assay [11]; 1.21 in assay [12]; 1.18 in assay [13]. Further, the composite z-score was 0.826 in assay [14]; 1.44 in assay [15]; 1.44 in assay [16]; 0.984 in assay [18]; -0.17 in [19]. The composite Z-score in assay [2] was 1.71 (inactive). The z-score is -1.85 in assay [17] and -1.29 (inactive) in assay [20].
In the case of `COc1ccc(CCNC(=O)[C@@]2(c3ccc([N+](=O)[O-])cc3)CC(=O)N(C3CCCCC3)[C@@H]2c2ccc(CO)cc2I)cc1`, the composite z-score is -0.127 in [1]; 0.0293 in [3]; 0.0254 in assay [4]; 0.364 in assay [5]; 1.52 in assay [6]; 0.89 in [7]. In addition, the composite z-score was found to be 0.962 in assay [8]; 0.252 in assay [9]; 0.754 in assay [10]; 0.312 in [11]; 1.19 in [12]; 0.338 in assay [13]. The composite z-score was -0.0396 in [14]; 1.04 in [15]; 1.24 in [16]; 0.0241 in [18]; 0.402 in [19]. In addition, the composite Z-score in assay [2] was 0.931 (inactive). The z-score in [17] is 3.1; in assay [20] it was -1.28 (inactive).
As for `CC1C2C(CCCO)=CC(C3C(=O)N(C(N)=O)C(=O)C23)N1Cc1cccc(OC(F)(F)F)c1` (stereo not given), the composite z-score was 1 in assay [1]; -0.068 in assay [3]; -0.114 in assay [4]; 0.699 in assay [5]; 1.22 in assay [6]; 0.147 in assay [7]. Besides, the composite z-score in assay [8] is 1.33; in assay [9], 0.0627; in assay [10], -0.0715; in [11], 0.632; in assay [12], 1.11; in [13], 0.314. The composite z-score in assay [14] worked out at 0.646; in assay [15], 0.0794; in [16] it was 0.438; in [18], 0.216; in assay [19], 0.576. Further, the composite Z-score in assay [2] is 0.649 (inactive). The results for the z-score in assay [17] and in [20] were -0.341 and -0.0224 (inactive), respectively.
For `COCCOC(=O)N1C(=O)[C@@]2(c3ccccc31)[C@H](C(=O)Nc1nc3ccccc3s1)[C@H]1C(=O)O[C@H](c3ccccc3)[C@H](c3ccccc3)N1[C@@H]2c1ccccc1OCCO`, the composite z-score in assay [1] is 0.0171; in [3] it was 0.291; in assay [4] it was -0.0684; in assay [5], 0.526; in assay [6], 1.54; in assay [7], 1.63. Further, the composite z-score in assay [8] is 1.3; in assay [9] it was 0.145; in assay [10] it was 1.08; in [11] it was 1.55; in assay [12] it was 1.19; in assay [13], -0.0016. Also, the composite z-score in assay [14] amounted to 0.941; in assay [15], 1.17; in assay [16] it was 0.676; in [18], 0.42; in assay [19] it was 1.19. Besides, the composite Z-score in assay [2] was 0.0308 (inactive). The z-score is -2.3 in assay [17] and -0.653 (inactive) in assay [20].
For `CN1C(=O)C2CC=C(C3=CCO[C@@H]3[C@H]3CCCN3S(=O)(=O)c3ccccc3[N+](=O)[O-])CC2C1=O` (stereo not given in full), the composite z-score in assay [1] is 0.811; in assay [3], -0.0647; in [4], -0.106; in assay [5], -0.0199; in assay [6], 0.205; in assay [7], -0.065. Further, the composite z-score was -0.7 in assay [8]; -0.537 in [9]; -0.65 in assay [10]; -0.354 in assay [11]; -0.342 in [12]; -0.244 in assay [13]. Besides, the composite z-score in assay [14] is 0.533; in assay [15], 0.0289; in assay [16], 0.159; in assay [18], -0.106; in [19], -0.0718. For the same compound, in assay [2], the composite Z-score is 0.0129 (inactive). For the same compound, the z-score in assay [17] is 0.0911; in assay [20], 0.294 (inactive).
For the compound `COc1ccc(C(=O)Nc2ccc(CN3C(=O)[C@@]4(O[C@@H](CC(=O)N(CCO)Cc5ccccc5)[C@H]([Si](C)(C)c5ccc(OC)cc5)[C@H]4C)c4ccccc43)cc2)cc1`, the composite z-score in [1] was 0.469; in [3], -0.222; in [4], -0.172; in assay [5] it was 0.294; in assay [6] it was 0.678; in assay [7], -0.294. The composite z-score is 0.0422 in assay [8]; 1.01 in [9]; 1.1 in assay [10]; 0.757 in assay [11]; 0.066 in [12]; 0.385 in assay [13]. The composite z-score in assay [14] was determined as 0.0715; in assay [15], 0.35; in [16], 0.936; in assay [18], 1.11; in assay [19] it was 1.1. The composite Z-score in assay [2] was 0.226 (inactive). Moreover, the z-score in assay [17] was -0.266; in assay [20], 0.594 (inactive).
For `[N-]=[N+]=NCc1ccccc1[C@H]1OC(c2ccc(OCCCO)cc2)=N[C@@]1(CCS(=O)(=O)c1ccccc1)C(=O)NCCN1CCOCC1`, the composite z-score in assay [1] turned out to be 0.888; in assay [3], 0.596; in assay [4] it was 0.163; in assay [5], 0.621; in [6], 2.76; in assay [7] it was 0.654. For the same compound, the composite z-score in assay [8] is 1.3; in [9], -0.222; in assay [10], 0.944; in assay [11], 1.35; in assay [12], 1.27; in assay [13], 0.907. Also, the composite z-score is 1.04 in assay [14]; 0.777 in [15]; 0.188 in [16]; -0.237 in [18]; 0.57 in assay [19]. Moreover, the composite Z-score in assay [2] was 0.516 (inactive). In addition, the z-score was 0.577 in [17] and -3.06 (inactive) in assay [20].
Regarding `O=C1C[C@@](C(=O)NCC(F)(F)F)(c2ccc([N+](=O)[O-])cc2)[C@@H](c2ccc(CO)cc2I)N1CC12CC3CC(CC(C3)C1)C2`, the composite z-score in [1] is 0.506; in assay [3], -0.056; in [4], -0.13; in [5], 0.517; in assay [6] it was 1.48; in assay [7], 1.15. Besides, the composite z-score is 1.29 in assay [8]; -0.0117 in [9]; 1.12 in [10]; 1.31 in [11]; 0.722 in [12]; -0.0231 in assay [13]. In addition, the composite z-score turned out to be 0.93 in [14]; 0.994 in assay [15]; 1.34 in assay [16]; 1.22 in [18]; 0.249 in assay [19]. The composite Z-score in assay [2] is 0.0839 (inactive). The results for the z-score in assay [17] and in assay [20] were 1.73 and -0.251 (inactive), respectively.
